Experimental data as given in PubChem BioAssay (NCI).
About 83,000 compounds went through this panel and 20% of them were active in at least one assay; those are over-represented in the sample as a whole.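 Single-concentration screen, 48 h exposure, 96-well plates. Endpoint: percent growth. Below 10 = active.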 A number with no mark means an inactive call. Activity calls are given as the source filed them.

What was measured:
Test in all cases: NCI-60 one-dose screen, 48 h (100 = growth as untreated, 0 = no growth, -100 = all killed)
Conditions in all cases: 10 µM unless noted
[1] = system: SR leukemia
[2] = system: RPMI-8226 leukemia
[3] = system: OVCAR-8 ovarian
[4] = system: OVCAR-5 ovarian
[5] = system: OVCAR-4 ovarian
[6] = system: SK-OV-3 ovarian
[7] = system: IGROV1 ovarian
[8] = system: OVCAR-3 ovarian
[9] = system: HS 578T breast
[10] = system: NCI/ADR-RES ovarian
[11] = system: T-47D breast
[12] = system: BT-549 breast
[13] = system: MDA-MB-435 melanoma
[14] = system: SW-620 colon
[15] = system: MCF7 breast
[16] = system: HCT-116 colon
[17] = system: HCC-2998 colon
[18] = system: KM12 colon

| SMILES | growth [1] | growth [2] | growth [3] | growth [4] | growth [5] | growth [6] | growth [7] | growth [8] | growth [9] | growth [10] | growth [11] | growth [12] | growth [13] | growth [14] | growth [15] | growth [16] | growth [17] | growth [18] |
| --- | --- | --- | --- | --- | --- | --- | --- | --- | --- | --- | --- | --- | --- | --- | --- | --- | --- | --- |
| C/C=C(/C(=C/C)c1ccc(O)cc1)c1ccc(O)cc1 | 15.5% | 18.3% | 48.3% | 50.1% | 58.6% | 10.7% | 36.2% | -1.49% (active) | 25.6% | 24.3% | 53.5% | 40.7% | -40.2% (active) | 25.6% | 20.6% | 27% | 61.7% | 20.3% |
| O=C(CNc1ccc2c(c1)C(=O)c1ccccc1C2=O)Nc1ccc2c(c1)C(=O)c1ccccc1C2=O | -8.94% (active) | -36.6% (active) | -25.3% (active) | -83.6% (active) | -26.4% (active) | -30.8% (active) | -72.9% (active) | -99.8% (active) | -1.05% (active) | -40% (active) | -65.5% (active) | -80.4% (active) | -82.4% (active) | -89.9% (active) | -71.1% (active) | -90.2% (active) | -93.3% (active) | -91.4% (active) |
| NC(=NCCCCCCN=C(N)/N=C(\N)Nc1ccc(Cl)cc1)/N=C(\N)Nc1ccc(Cl)cc1 | 25.1% | 28.4% | 17.6% | 28.7% | 21.4% | 2.57% (active) | -24.1% (active) | 17% | 18.1% | 46.8% | 19.3% | 10.6% | 18.3% | 23.4% | 7.79% (active) | 13.5% | 15.3% | -12% (active) |
| Oc1c(Cl)cc(Cl)c(Cl)c1Cc1c(O)c(Cl)cc(Cl)c1Cl | 63.9% | 6.95% (active) | 7.43% (active) | 39.4% | 29.5% | 19.1% | 25.1% | 10.8% | -1.24% (active) | 3.82% (active) | 33.8% | 17.2% | 10.4% | 16.7% | 10.3% | 3.93% (active) | 7.48% (active) | 8.09% (active) |
| C[C@H]1O[C@@H](O[C@H]2[C@@H](O)C[C@H](O[C@H]3[C@@H](O)C[C@H](O[C@H]4CC[C@]5(C)C6C[C@@H](O)[C@]7(C)[C@@H](C8=CC(=O)OC8)CC[C@]7(O)C6CC[C@@H]5C4)O[C@@H]3C)O[C@@H]2C)C[C@H](O)[C@@H]1O (some centres undefined) | -9.87% (active) | -23.7% (active) | -93.5% (active) | -99.7% (active) | -29.6% (active) | -93.3% (active) | -38.4% (active) | -100% (active) | -9.01% (active) | -87.7% (active) | -49.1% (active) | -89.6% (active) | -100% (active) | -97.9% (active) | -26.5% (active) | -88.7% (active) | -79.1% (active) | -100% (active) |
| NS(=O)(=O)c1ccc(-n2ncc3c(N/N=C/c4ccccc4)ncnc32)cc1 | 50.8% | 83.4% | 55.5% | 97.2% | 54.3% | 107% | 76.5% | 99.9% | 113% | 87.6% | 94.6% | 113% | 88.4% | 94.6% | 91% | 83.2% | 74.7% | 102% |
| CCCCCCCC[Si](OCC)(OCC)OCC | 79.4% | 99.2% | 98.9% | 104% | 103% | 105% | 94.6% | 106% | 109% | 108% | 96.2% | 99.1% | 109% | 105% | 98.3% | 101% | 105% | 103% |
| CSc1nc(N)c2c(n1)N(C)C=NS2(=O)=O | 102% | 103% | 102% | 93.7% | 108% | 117% | 119% | 122% | 118% | 103% | 97.2% | 100% | 111% | 102% | 102% | 102% | 107% | 117% |
